Measured values reported in PubChem BioAssay (NCATS).
Values joined by “and” are separate entries in the source; they are usually repeats but may differ in a detail not shown here. Identical values can stand only once. Inconclusive results are not listed. Active and inactive are the calls of the source. Unless noted, the call rests on the fitted dose curve; in most records, active means well fitted curve in the direction sought with a large enough effect; inconclusive means small, poorly fitted or top-dose-only effect, or another doubt; inactive means no such curve, though single readings can be large; an effect the other way counts as inactive or inconclusive.

Assays:
[1] = target: Mitogen-activated protein kinase 10 (Mus musculus) (UniProt Q61831); experiment: JNK3 AlphaScreen Assay (AID 530; active means well fitted curve in either direction with a large enough effect, not every such curve was filed as active;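 further: kinase came from lysate of stimulated human HepG2 cells; signal reports phosphorylation of biotinylated GST-cJun 1-79 at Ser73 with 10 µM ATP; series mostly up to about 57 µM; on the % scale 0 is the no-effect control and ±100 the full control effect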)
In short: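 Phosphorylation of biotinylated GST-cJun(1-79) at Ser73 is measured by AlphaScreen proximity luminescence. Enzyme is JNK3 in HepG2 lysates activated with interleukin-1beta and tumor necrosis factor alpha; ATP is 10 uM final.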

[2] = target: Cytochrome P450 3A4 (Homo sapiens) (UniProt P08684); experiment: qHTS Assay for Inhibitors and Substrates of Cytochrome P450 3A4 (AID 884); further: series mostly up to about 57 µM; on the % scale 0 is the no-effect control and ±100 the full control effect; nearly all actives have a fitted effect of over 50% in size
Chain of Cytochrome P450 3A4 (Homo sapiens) (P08684 whole entry, looked up): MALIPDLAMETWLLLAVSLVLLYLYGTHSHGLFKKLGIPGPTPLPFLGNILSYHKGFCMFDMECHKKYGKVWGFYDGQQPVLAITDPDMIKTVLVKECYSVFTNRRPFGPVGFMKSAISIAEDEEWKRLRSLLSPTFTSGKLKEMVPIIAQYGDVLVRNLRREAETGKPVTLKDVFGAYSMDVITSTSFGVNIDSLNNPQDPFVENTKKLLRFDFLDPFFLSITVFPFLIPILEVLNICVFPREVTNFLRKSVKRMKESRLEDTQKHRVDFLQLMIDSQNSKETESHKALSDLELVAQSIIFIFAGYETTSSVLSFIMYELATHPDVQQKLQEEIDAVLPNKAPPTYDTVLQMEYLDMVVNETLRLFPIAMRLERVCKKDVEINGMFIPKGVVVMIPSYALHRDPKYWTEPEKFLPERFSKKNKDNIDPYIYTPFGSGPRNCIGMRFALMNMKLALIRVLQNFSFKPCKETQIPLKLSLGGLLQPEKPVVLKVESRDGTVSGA
In short: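 Luminescent readout of luciferin produced by CYP3A4 (20 nM) dealkylation of Luciferin-PPXE, 25 uM (its KM). NADPH-driven reaction ran 60 min at RT after 10 min compound preincubation; data scaled to 57 uM ketoconazole as 100% inhibition.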

[3] = MultiTox-Fluor Cytotoxicity Assay - LYMP1-001 - Live Cells (AID 947);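 further: 0% = DMSO only and full inhibition = tetraoctylammonium bromide control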
[4] = MultiTox-Fluor Cytotoxicity Assay - LYMP1-002 - Dead Cells (AID 960);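 further: 0% = DMSO and 100% = tetraoctylammonium bromide; nearly all actives have a fitted effect of over 60% in size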
In short: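 Dead-cell fluorescence (Ex/Em 485/520) after 16 h compound exposure at 37 C of LYMP1-002 lymphoblastoid cells in complete medium; AC50 by Hill equation, with data scaled between DMSO and 15 uM tetraoctylammonium bromide.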

[5] = Cell Viability - LYMP2-009 (AID 968);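 further: series mostly up to about 92 µM; cells exposed to compound for 24 h at 37 °C; 0% = DMSO alone and the full-kill end = tetraoctylammonium bromide at 92 µM; nearly all actives have a fitted effect of over 55% in size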
[6] = Cell Viability - LYMP2-012 (AID 982);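 further: cellular ATP by luciferase luminescence where a drop means cytotoxicity; cells exposed to compound for one day before reading; 0% = DMSO only and full loss = 92 µM tetraoctylammonium bromide; nearly all actives have a fitted effect of over 55% in size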
[7] = target: Estrogen receptor (Homo sapiens) (UniProt P03372); experiment: qHTS assay for small molecule antagonists of estrogen receptor alpha signaling (AID 588513; active means well fitted curve in the direction sought with a large enough effect in the signal ratio, with a control signal flat, not every such curve was filed as active; the % refers to the signal ratio; further: on the % scale 0 is the no-effect control and ±100 the full control effect)
Chain of Estrogen receptor (Homo sapiens) (P03372 whole entry, looked up): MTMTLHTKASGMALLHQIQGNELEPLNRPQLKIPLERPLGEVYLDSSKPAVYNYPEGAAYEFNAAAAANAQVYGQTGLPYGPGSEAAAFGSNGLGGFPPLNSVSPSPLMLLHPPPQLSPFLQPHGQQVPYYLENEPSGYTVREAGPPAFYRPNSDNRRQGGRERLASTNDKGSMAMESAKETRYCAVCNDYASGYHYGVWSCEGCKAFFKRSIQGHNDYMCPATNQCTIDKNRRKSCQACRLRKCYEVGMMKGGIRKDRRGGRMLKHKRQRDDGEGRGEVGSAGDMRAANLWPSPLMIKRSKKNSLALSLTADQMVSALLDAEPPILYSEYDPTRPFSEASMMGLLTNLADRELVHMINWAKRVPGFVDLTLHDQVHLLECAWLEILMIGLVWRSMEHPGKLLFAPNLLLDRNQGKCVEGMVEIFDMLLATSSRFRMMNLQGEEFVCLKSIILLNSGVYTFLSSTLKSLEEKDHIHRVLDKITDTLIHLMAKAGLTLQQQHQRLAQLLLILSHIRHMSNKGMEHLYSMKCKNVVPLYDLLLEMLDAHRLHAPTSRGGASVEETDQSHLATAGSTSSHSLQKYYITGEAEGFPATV
In short: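 Beta-lactamase reporter, antagonist mode, HEK 293 GripTite cells; 0.5nM E2 stimulus, 18 h, 37 C; CCF4 dye 2 h RT; fluorescence. IC50 and efficacy from Hill fits, normalized to E2 and DMSO.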

[8] = target: Estrogen receptor (Homo sapiens) (UniProt P03372); experiment: qHTS assay for small molecule agonists of estrogen receptor alpha signaling (AID 588514; calls by dose curve; further: nearly all actives have a fitted effect of over 70% in size; further: potency means the concentration at half of the fitted maximal effect;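 on activation: 0% = vehicle only and 100% = reference agonist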)
In short: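 EC50 and efficacy came from Hill fits of beta-lactamase reporter signal (CCF4 dye, 2 h at room temperature) scaled between DMSO and 20 nM 17-beta-estradiol. Agonist mode: HEK293 ER-alpha-UAS-bla cells in charcoal/dextran-stripped serum medium, 18 h compound exposure at 37 C.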

[9] = target: Glucocorticoid receptor (Homo sapiens) (UniProt P04150); experiment: qHTS assay for small molecule antagonists of glucocorticoid receptor signaling (AID 588533; active means well fitted inhibition curve with a large enough effect in the signal ratio, with a control signal flat, not every such curve was filed as active; the % refers to the signal ratio;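 further: cells stimulated with 2 nM dexamethasone as agonist; on the % scale 0 is the no-effect control and ±100 the full control effect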)
Chain of Glucocorticoid receptor (Homo sapiens) (P04150 whole entry, looked up): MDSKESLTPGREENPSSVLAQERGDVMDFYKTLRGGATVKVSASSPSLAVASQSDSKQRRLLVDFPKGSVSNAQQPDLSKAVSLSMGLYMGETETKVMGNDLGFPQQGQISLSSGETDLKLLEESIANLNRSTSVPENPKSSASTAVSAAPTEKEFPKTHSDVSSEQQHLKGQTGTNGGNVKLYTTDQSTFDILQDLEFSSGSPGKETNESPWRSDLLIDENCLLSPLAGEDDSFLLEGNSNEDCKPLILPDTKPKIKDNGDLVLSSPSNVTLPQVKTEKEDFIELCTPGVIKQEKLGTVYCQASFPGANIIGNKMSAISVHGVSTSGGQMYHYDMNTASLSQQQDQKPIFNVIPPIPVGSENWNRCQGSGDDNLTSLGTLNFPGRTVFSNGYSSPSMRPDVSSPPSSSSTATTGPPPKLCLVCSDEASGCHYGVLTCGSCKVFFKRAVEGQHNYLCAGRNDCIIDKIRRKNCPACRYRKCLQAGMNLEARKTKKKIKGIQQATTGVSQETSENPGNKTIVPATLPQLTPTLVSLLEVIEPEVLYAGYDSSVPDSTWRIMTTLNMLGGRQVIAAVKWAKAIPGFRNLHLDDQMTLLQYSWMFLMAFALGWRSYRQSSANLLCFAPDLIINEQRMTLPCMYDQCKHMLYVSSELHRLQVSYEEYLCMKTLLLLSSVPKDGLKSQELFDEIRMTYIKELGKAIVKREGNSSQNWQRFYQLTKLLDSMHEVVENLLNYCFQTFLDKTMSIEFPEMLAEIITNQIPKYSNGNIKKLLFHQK
In short: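 Antagonist-mode qHTS: compound titrations added to GRE-bla HeLa cells, then dexamethasone 2 nM final; 18 h, 37 C. CCF4 FRET fluorescence normalized to dexamethasone and DMSO; IC50 from Hill fit.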

[10] = target: Peroxisome proliferator-activated receptor delta (Homo sapiens) (UniProt Q03181); experiment: qHTS assay for small molecule agonists of peroxisome proliferator-activated receptor delta signaling (AID 588534; calls by dose curve;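 further: 0% = DMSO basal wells and 100% = positive control agonist at 10 µM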)
Chain of Peroxisome proliferator-activated receptor delta (Homo sapiens) (Q03181 whole entry, looked up): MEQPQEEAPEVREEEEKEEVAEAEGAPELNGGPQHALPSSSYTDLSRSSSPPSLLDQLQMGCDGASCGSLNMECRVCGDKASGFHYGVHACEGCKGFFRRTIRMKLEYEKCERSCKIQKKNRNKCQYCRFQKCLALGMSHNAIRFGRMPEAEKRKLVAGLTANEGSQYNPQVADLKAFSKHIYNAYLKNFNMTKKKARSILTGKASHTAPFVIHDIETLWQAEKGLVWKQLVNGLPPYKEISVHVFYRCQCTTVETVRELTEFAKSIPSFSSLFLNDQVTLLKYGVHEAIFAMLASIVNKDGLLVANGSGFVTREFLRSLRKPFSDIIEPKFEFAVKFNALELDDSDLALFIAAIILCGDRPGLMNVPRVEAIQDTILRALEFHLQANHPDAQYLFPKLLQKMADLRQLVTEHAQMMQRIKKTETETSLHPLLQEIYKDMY
In short: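 Agonist-mode beta-lactamase reporter readout (CCF4 dye, 2 h at RT) after 18 h at 37 °C exposure to a titration; Hill-equation fitting gave EC50 and maximal response.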

[11] = target: Vitamin D3 receptor (Homo sapiens) (UniProt P11473); experiment: qHTS assay for small molecule antagonists of vitamin D receptor signaling (AID 588541; calls by dose curve;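 further: receptor activated by calcitriol during compound treatment; series mostly up to about 77 µM; on the % scale 0 is the no-effect control and ±100 the full control effect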)
Chain of Vitamin D3 receptor (Homo sapiens) (P11473 whole entry, looked up): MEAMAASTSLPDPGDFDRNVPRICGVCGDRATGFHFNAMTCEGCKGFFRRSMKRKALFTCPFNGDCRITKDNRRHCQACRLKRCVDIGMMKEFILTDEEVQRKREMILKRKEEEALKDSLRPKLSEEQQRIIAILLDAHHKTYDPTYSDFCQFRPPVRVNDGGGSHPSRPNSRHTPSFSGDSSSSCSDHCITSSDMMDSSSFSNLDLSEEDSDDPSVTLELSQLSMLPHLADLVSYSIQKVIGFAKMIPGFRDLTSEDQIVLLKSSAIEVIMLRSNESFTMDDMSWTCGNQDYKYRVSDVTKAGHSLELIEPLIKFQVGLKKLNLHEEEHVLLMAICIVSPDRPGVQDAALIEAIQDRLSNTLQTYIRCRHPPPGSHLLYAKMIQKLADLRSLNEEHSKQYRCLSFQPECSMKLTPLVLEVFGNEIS
In short: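 VDR-UAS-bla HEK293T cells (2000/well, 2% charcoal-stripped FBS) were treated with titrated compounds plus 1-alpha,25-dihydroxyvitamin D3 (50 nM or 3 nM final) for 16 h at 37 C. CCF4 beta-lactamase fluorescence was read; Hill fits gave IC50.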

[12] = target: Vitamin D3 receptor (Homo sapiens) (UniProt P11473); experiment: qHTS assay for small molecule agonists of vitamin D receptor signaling (AID 588543; calls by dose curve;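 further: 0% = DMSO basal and 100% = reference agonist control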)
In short: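 β-lactamase reporter, VDR-UAS-bla HEK293T, agonist mode. Cells plated 5 h at 37 °C, compound titration 16 h at 37 °C, CCF4 dye 2 h RT, ratio 460/530 nm. Hill fit → EC50, efficacy vs 50 nM 1α,25-(OH)2D3.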

[13] = target: Voltage-gated inwardly rectifying potassium channel KCNH2 (Homo sapiens) (UniProt Q12809); experiment: qHTS Assay for Small Molecule Inhibitors of the Human hERG Channel Activity (AID 588834);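 further: top concentration of the series differs between compounds; on the % scale 0 is the no-effect control and ±100 the full control effect; lower thallium flux fluorescence means stronger hERG block; nearly all actives have a fitted effect of over 50% in size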
Chain of Voltage-gated inwardly rectifying potassium channel KCNH2 (Homo sapiens) (Q12809 whole entry, looked up): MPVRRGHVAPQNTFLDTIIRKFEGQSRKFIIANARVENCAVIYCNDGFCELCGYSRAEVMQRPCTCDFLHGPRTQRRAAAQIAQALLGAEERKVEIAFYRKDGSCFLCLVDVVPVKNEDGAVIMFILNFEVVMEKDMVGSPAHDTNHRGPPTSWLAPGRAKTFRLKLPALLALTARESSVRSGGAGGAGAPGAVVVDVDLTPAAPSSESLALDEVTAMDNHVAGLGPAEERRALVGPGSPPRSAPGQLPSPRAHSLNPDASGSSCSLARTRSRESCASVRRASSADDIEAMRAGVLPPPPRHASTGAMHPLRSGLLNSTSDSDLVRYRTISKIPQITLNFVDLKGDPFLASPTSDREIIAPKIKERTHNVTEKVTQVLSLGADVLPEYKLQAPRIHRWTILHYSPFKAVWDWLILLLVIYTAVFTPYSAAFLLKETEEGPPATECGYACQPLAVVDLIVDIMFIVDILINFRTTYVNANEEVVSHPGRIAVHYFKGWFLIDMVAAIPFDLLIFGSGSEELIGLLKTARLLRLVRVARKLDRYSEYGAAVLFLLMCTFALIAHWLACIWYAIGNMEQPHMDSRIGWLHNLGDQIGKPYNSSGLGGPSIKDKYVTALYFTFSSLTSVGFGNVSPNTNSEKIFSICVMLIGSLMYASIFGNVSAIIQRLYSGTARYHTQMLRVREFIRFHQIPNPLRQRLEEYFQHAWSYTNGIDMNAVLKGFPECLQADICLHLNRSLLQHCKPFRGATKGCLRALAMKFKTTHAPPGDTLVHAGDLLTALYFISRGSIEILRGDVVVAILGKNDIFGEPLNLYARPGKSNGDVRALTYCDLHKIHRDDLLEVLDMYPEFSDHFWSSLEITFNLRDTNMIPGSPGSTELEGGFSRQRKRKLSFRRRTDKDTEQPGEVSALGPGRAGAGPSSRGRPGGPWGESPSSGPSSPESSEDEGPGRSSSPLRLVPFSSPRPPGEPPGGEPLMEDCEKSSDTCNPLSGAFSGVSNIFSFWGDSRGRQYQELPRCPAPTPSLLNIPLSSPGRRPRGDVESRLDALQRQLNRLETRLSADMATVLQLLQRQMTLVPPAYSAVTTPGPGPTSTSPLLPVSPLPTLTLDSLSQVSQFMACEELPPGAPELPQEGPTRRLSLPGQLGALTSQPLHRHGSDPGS
In short: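 Thallium-flux (FluxOR) read-out on FDSS: fluorescence read 10 s before and 2 min after stimulation buffer. hERG-BacMam-transduced U2OS cells, compound exposure about 10 min. AC50 by standard Hill equation.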

[14] = qHTS assay for small molecule activators of the p53 signaling pathway (AID 651743; active means well fitted activation curve with a large enough effect in the signal ratio, not every such curve was filed as active; the % refers to the signal ratio; further: series mostly up to about 92 µM; % of control where 0% means no effect); conditions: HCT-116 p53RE-bla, beta-lactamase FRET ratio, 16 h; activation: stronger effect = higher value
In short: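 Agonist-mode quantitative HTS in HCT-116 cells carrying a p53-response-element beta-lactamase reporter; 16 h compound treatment at 37 C, then FRET substrate loading for 2 h at room temperature and fluorescence read.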

[15] = qHTS assay for small molecule disruptors of the mitochondrial membrane potential - 1 hr assay (AID 651754; calls by dose curve; further: nearly all actives have a fitted effect of over 35% in size; further: potency means the concentration at half of the fitted maximal effect)
In short: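 Mitochondrial potential in living HepG2 cells after 1 hr compound treatment at 37C was read with Mito-MPS dye added for a further 30 min. Red aggregate and green monomer fluorescence were measured; loss of potential leaves dye as cytoplasmic monomers.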

[16] = qHTS assay for environmental chemicals that activate the Aryl hydrocarbon Receptor (AhR) signaling pathway (AID 651777); conditions: 1A2-DRE human hepatoma cells, luciferase, 24 h; activation: stronger effect = higher value; further: nearly all actives have a fitted effect of over 15% in size; further: potency means the concentration at half of the fitted maximal effect; on activation: % of control where 0% means no effect
In short: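 Luminescence read-out: One-Glo added for 30 min at RT after 24 hr compound treatment (37 C, 5% CO2) of human hepatoma cells expressing a DRE/CYP1A2 promoter–luciferase reporter; increased signal indicates AhR activation.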

[17] = target: Nuclear receptor ROR-gamma (Homo sapiens) (UniProt P51449); experiment: qHTS assay for small molecule antagonists of the retinoid-related orphan receptor gamma (ROR-gamma) signaling pathway (AID 651802);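 further: CHO cells with doxycycline-induced ROR-gamma expression; luciferase reporter luminescence driven by ROR response element; series mostly up to about 92 µM; on the % scale 0 is the no-effect control and ±100 the full control effect; nearly all actives have a fitted effect of over 60% in size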
Chain of Nuclear receptor ROR-gamma (Homo sapiens) (P51449 whole entry, looked up): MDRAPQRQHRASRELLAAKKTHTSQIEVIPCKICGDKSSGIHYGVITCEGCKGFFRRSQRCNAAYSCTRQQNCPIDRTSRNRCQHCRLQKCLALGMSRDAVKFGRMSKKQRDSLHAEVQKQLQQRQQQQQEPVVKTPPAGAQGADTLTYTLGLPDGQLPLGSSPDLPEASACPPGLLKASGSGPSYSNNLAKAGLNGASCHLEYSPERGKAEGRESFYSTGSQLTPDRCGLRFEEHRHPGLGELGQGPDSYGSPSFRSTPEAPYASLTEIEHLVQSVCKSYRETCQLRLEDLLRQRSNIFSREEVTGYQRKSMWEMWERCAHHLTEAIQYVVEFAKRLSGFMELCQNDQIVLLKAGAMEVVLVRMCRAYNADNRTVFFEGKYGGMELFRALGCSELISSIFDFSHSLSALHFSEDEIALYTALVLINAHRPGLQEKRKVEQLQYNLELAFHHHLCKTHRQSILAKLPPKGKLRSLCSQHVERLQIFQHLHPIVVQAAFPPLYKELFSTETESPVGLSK
In short: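 Luminescence (One-Glo, 30 min RT) measured 16 h after compound addition and doxycycline induction at 37C. Reporter: RORE-luciferase under TET-inducible ROR-gamma in CHO cells.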

[18] = qHTS assay for small molecule antagonists of the retinoid-related orphan receptor gamma (ROR-gamma) signaling pathway - cell viability counter screen (AID 720652; active means well fitted curve in the direction sought with a large enough effect in the repeat runs; an effect the other way counts as inactive or inconclusive)
In short: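 Cytotoxicity counter screen: intracellular ATP (CellTiter-Glo luminescence) measured in the doxycycline-induced CHO RORE-luciferase reporter line after 16 hr compound exposure at 37 C, 5% CO2.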

[19] = target: Nuclear receptor subfamily 1 group I member 2 (Rattus norvegicus) (UniProt Q9R1A7); experiment: qHTS assay for small molecule activators of the rat pregnane X receptor (rPXR) signaling pathway (AID 651751; call rule not given here; further: 0% is about no effect); conditions: rPXR reporter cells, luciferase (One-Glo), 24 h
Chain of Nuclear receptor subfamily 1 group I member 2 (Rattus norvegicus) (Q9R1A7 whole entry, looked up): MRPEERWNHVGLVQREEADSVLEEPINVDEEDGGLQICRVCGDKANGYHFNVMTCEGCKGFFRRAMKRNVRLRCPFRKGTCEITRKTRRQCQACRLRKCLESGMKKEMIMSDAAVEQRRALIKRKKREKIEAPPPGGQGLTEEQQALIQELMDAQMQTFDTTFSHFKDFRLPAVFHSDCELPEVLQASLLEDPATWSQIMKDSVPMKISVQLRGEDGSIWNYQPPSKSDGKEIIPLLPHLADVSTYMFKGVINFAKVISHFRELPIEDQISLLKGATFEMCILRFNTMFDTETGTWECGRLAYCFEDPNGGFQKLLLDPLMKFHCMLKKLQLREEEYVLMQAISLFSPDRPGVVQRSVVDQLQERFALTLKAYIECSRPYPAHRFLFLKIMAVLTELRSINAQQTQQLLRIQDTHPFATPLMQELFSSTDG

[20] = qHTS assay for small molecule activators of the human pregnane X receptor (PXR) signaling pathway (AID 720659; call rule not given here; further: 0% is about no effect)

O=C(Cl)/C=C/C(=O)Cl
inactive: outcome [1] | Potency [2] | Potency [3] | Potency [4] | Potency [5] | Potency [6] | Potency [7] | Potency [8] | Potency [9] | outcome [10] | outcome [11] | outcome [12] | Potency [13] | activation [14] -2.72% | Potency [15] | activation [16] -0.935% | Potency [17] | Potency [18] | max response [19] 0.356% | outcome [20]

Nc1c(Cl)c(Cl)nc(C(=O)O)c1Cl
inactive: outcome [1] | Potency [2] | Potency [3] | Potency [4] | Potency [5] | Potency [6] | Potency [7] | Potency [9] | outcome [10] | Potency [13] | activation [14] -3.11% and -9.55% and -6.83% | Potency [15] | activation [16] 6.67% and 13.8% and 2.52% | Potency [17] | Potency [18] | max response [19] -1% and -3.34% and -1.89% | outcome [20]

Oc1ccc(Cl)cc1Cl
inactive: Potency [2] | Potency [5] | Potency [6] | Potency [7] | Potency [8] | Potency [9] | outcome [10] | outcome [11] | outcome [12] | Potency [13] | activation [14] 1.07% and -2.53% | Potency [15] | activation [16] 0.13% and 0.875% | Potency [17] | Potency [18] | max response [19] 0.337% and 1.54% | outcome [20]

CCC[CH2][Sn]([Cl])([Cl])[Cl]
inactive: outcome [1] | Potency [2] | Potency [3] | Potency [4] | Potency [5] | Potency [6] | Potency [7] | Potency [8] | Potency [9] | outcome [10] | Potency [13] | activation [14] 0.255% and 3.17% | Potency [15] | activation [16] 0.348% and 0.965% | Potency [17] | Potency [18] | max response [19] 2.08% and 0.146% | outcome [20]

ClC(Cl)=C(Cl)Cl
inactive: outcome [1] | Potency [2] | Potency [3] | Potency [4] | Potency [5] | Potency [6] | outcome [11] | outcome [12] | Potency [13] | activation [14] -0.0832% and 0.219% | Potency [15] | activation [16] -0.882% and 0.706% | Potency [17] | Potency [18] | max response [19] -0.799% and 2.48% | outcome [20]

O=NN(CCO)CCO
inactive: outcome [1] | Potency [2] | Potency [4] | Potency [5] | Potency [6] | Potency [7] | Potency [8] | Potency [9] | outcome [11] | outcome [12] | activation [14] -2.59% | Potency [15] | activation [16] -0.118% | Potency [17] | Potency [18] | max response [19] 3.2% | outcome [20]

CCOc1ccc(N)cc1
inactive: outcome [1] | Potency [2] | Potency [4] | Potency [5] | Potency [6] | Potency [7] | Potency [8] | Potency [9] | outcome [10] | outcome [12] | Potency [13] | activation [14] 1.96% | Potency [15] | activation [16] 1.6% | Potency [17] | Potency [18] | max response [19] 3.36% | outcome [20]

C=CC(=C)C
inactive: outcome [1] | Potency [2] | Potency [3] | Potency [5] | Potency [6] | Potency [7] | Potency [8] | Potency [9] | outcome [10] | outcome [11] | outcome [12] | Potency [13] | activation [14] -2.92% | Potency [15] | activation [16] -0.578% | Potency [17] | Potency [18] | max response [19] 11% | outcome [20]

COc1ccc(N)cc1
inactive: outcome [1] | Potency [2] | Potency [3] | Potency [4] | Potency [5] | Potency [6] | Potency [9] | outcome [10] | Potency [13] | activation [14] -2.17% and -1.84% | Potency [15] | activation [16] 1.03% and 6.89% | Potency [17] | Potency [18] | outcome [20]

CC(C)(c1ccccc1)c1ccc(O)cc1
inactive: outcome [1] | Potency [3] | Potency [4] | Potency [5] | Potency [6] | Potency [7] | Potency [9] | outcome [10] | outcome [11] | outcome [12] | activation [14] -4.52% and -0.799% | activation [16] 0.0169% and 0.603% | Potency [17] | Potency [18] | max response [19] 0.482% and 0.567%
active: Potency [8] 1.78 µM and 3.16 µM | Potency [15] 26.6 µM

OCC(Br)CBr (stereo not given)
inactive: outcome [1] | Potency [2] | Potency [3] | Potency [4] | Potency [5] | Potency [6] | Potency [7] | Potency [8] | Potency [9] | outcome [10] | outcome [11] | outcome [12] | Potency [13] | activation [14] 1.53% | Potency [15] | activation [16] -1.14% | Potency [17] | Potency [18] | outcome [20]

S=C=Nc1cccc2ccccc12
inactive: outcome [1] | Potency [3] | Potency [4] | Potency [5] | Potency [6] | Potency [7] | Potency [8] | Potency [9] | outcome [10] | outcome [11] | outcome [12] | Potency [13] | activation [14] 3.44% | Potency [17] | Potency [18] | max response [19] 5.78%
active: Potency [16] 50.1 µM
